Measured values as given in PubChem BioAssay (Tox21).
Results filed as inconclusive are left out. Calls of active or inactive are those of the source. Unless noted, the call rests on the fitted dose curve; in most records, active means well fitted curve in the direction sought with a large enough effect in the repeat runs; inconclusive means weak or mixed curves; inactive means no such curve, though single readings can be large; an effect the other way counts as inactive or inconclusive.

Experiments:
[1] = qHTS assay to identify small molecule agonists of the RXR signaling pathway - cell viability counter screen (AID 1159529);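 further: HEK 293T cells carrying an RXR-alpha UAS beta-lactamase reporter; series mostly up to about 77 µM; nearly all actives have a fitted effect of over 50% in size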
Outline: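 Counter screen: CellTiter-Glo luminescence. Cells: RXR-alpha-UAS-bla HEK 293T. Medium: 2% charcoal-stripped FBS. Treatment: 16 h, 37 C. Reagent incubation: 30 min, RT.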

[2] = qHTS assay to identify small molecule antagonists of the retinoid acid receptor (RAR) signaling pathway - cell viability counter screen (AID 1159551); further: nearly all actives have a fitted effect of over 35% in size
Outline: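 Seed C3RL4 cells; next day add compound, then retinol to 1 uM final; incubate 6 h at 37 C; add CellTiter-Glo; read luminescence after 30 min at RT.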

[3] = qHTS assay to identify small molecule antagonists of the estrogen related receptor (ERR) signaling pathway - cell viability counter screen (AID 1224818);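 further: series mostly up to about 46 µM; viability measured after 17.5 h of compound exposure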
Outline: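 In the same ERR cell assay, compound-treated wells (17.5 h, 37 C) were multiplexed with a fluorogenic viability reagent, CellTiter-Fluor, read after 30 min to flag cytotoxic substances.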

[4] = qHTS assay to identify small molecule antagonists of the estrogen related receptor (ERR) signaling pathway (AID 1224819;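 further: luminescence from an ERR-driven luciferase reporter measured with One-Glo reagent; series mostly up to about 46 µM; nearly all actives have a fitted effect of over 50% in size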)
Outline: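 qHTS in ERR cells, 2,000/well, 1536 format. Cpd (DMSO) added after 6 h settle, 18 h 37 C. One-Glo luminescence, 30 min RT.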

[5] = qHTS assay to identify small molecule agonists of the estrogen related receptor (ERR) signaling pathway (AID 1224820)
Outline: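 Quantitative HTS of the LOPAC library used NTP ERR reporter cells treated 18 h at 37 C. Signal is luminescence after One-Glo addition and a 30 min room-temperature incubation.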

[6] = tested on: estrogen-related receptor alpha (ERRalpha) with PGC-1alpha coactivator, human; experiment: qHTS assay to identify small molecule antagonists of the estrogen related receptor signaling pathway with the pleiotropic PPARgamma coactivator (PGC) (AID 1224821; calls by dose curve;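 further: series mostly up to about 46 µM; lower luminescence signal means antagonism of PGC/ERR signalling; nearly all actives have a fitted effect of over 50% in size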)
Outline: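 Quantitative HTS for antagonism: PGC/ERR cells received compounds after 6 h attachment and were incubated 18 h at 37 C, with luminescence (One-Glo) as the endpoint.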

[7] = qHTS assay to identify small molecule antagonists of the estrogen related receptor signaling pathway with the pleiotropic PPARgamma coactivator (PGC) cell viability counter screen (AID 1224822; further: series mostly up to about 46 µM)
Outline: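 Compounds in DMSO, with positive and negative controls, were applied to PGC/ERR cells (2,000/well) and left 17.5 h at 37 C before CellTiter-Fluor detection.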

[8] = qHTS assay to identify small molecule agonists of the estrogen related receptor signaling pathway with the pleiotropic PPARgamma coactivator (PGC) (AID 1224823)
Outline: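 Cell-based luciferase assay in the NTP-supplied PGC/ERR line, 2,000 cells/well; 18 h compound exposure at 37 C, luminescence after One-Glo.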

[9] = qHTS assay to identify small molecule antagonists of the estrogen related receptor (ERR) signaling pathway from Tox21 library - cell viability counter screen (AID 1224834); further: nearly all actives have a fitted effect of over 30% in size
Outline: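 CellTiter-Fluor fluorescence measured; ERR cells; 17.5 h compound incubation at 37 C; 30 min reagent step.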

[10] = qHTS assay to identify small molecule agonists of the constitutive androstane receptor (CAR) signaling pathway - cell viability counter screen (AID 1224836); further: series mostly up to about 92 µM; nearly all actives have a fitted effect of over 45% in size
Outline: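 Double-stable HepG2 hepatoma cells (hCAR plus CYP2B6-2.2kb) are treated for 23 h at 37 C with test compounds in 15-point concentration series. PK11195 at 0.75 uM final is co-added. Cell viability is quantified by CellTiter-Fluor.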

[11] = qHTS assay to identify small molecule antagonists of the estrogen related receptor signaling pathway with the pleiotropic PPARgamma coactivator (PGC) from Tox21 10K library - cell viability counter screen (AID 1224840; active means well fitted cell-killing curve with a large enough effect in the repeat runs, not every such curve was filed as active; further: nearly all actives have a fitted effect of over 40% in size)
Outline: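 Here the PGC/ERR cells serve as a cytotoxicity control: they are exposed to compounds for 17.5 hours at 37 C, and live-cell signal is quantified using CellTiter-Fluor fluorescence.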

[12] = qHTS assay to identify small molecule antagonists of the estrogen related receptor signaling pathway with the pleiotropic PPARgamma coactivator (PGC) from Tox21 10K library (AID 1224841; call rule not given here; further: series mostly up to about 92 µM; actives are mostly falling curves and most rising ones were filed inactive; nearly all actives have a fitted effect of over 50% in size)
Outline: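 Each well held 2,000 PGC/ERR cells, pre-incubated six hours (37 C, 5% CO2). Test substances in DMSO were added by pin tool and left for 18 h at 37 C before luciferase detection by One-Glo.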

[13] = qHTS assay to identify small molecule agonists of the estrogen related receptor signaling pathway with the pleiotropic PPARgamma coactivator (PGC) from Tox21 10K library (AID 1224842); further: nearly all actives have a fitted effect of over 15% in size
Outline: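 Luminescence from One-Glo (30 min, room temperature) measured after PGC/ERR cells had 18 h at 37 C with pinned compound (23 nL in DMSO). Cells had been seeded at 2,000 per well and pre-incubated 6 h.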

[14] = biological target: Nuclear receptor subfamily 1 group I member 3 (Homo sapiens) (UniProt Q14994); experiment: qHTS assay to identify small molecule agonists of the constitutive androstane receptor (CAR) signaling pathway (AID 1224839);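 further: HepG2 cells stably carrying human CAR and a CYP2B6 luciferase reporter; series mostly up to about 92 µM; nearly all actives have a fitted effect of over 15% in size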
Sequence of Nuclear receptor subfamily 1 group I member 3 (Homo sapiens) (Q14994 whole entry, looked up): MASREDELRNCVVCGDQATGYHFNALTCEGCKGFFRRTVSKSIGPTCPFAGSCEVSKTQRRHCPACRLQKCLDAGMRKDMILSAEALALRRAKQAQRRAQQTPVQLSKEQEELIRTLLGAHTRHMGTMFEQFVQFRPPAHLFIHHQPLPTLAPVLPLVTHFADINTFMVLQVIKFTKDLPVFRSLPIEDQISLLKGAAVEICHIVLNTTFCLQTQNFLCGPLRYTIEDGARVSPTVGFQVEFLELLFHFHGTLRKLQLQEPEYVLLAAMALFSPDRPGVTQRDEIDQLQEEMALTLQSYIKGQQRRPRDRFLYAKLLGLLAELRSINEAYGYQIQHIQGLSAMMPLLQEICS
Outline: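 Readout: firefly luciferase luminescence via ONE-Glo. System: HepG2 double-stable for hCAR and CYP2B6-2.2kb. Conditions: 15-point compound titration, PK11195 at 0.75 uM final, 24 h incubation.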

[15] = biological target: Thyrotropin receptor (Homo sapiens) (UniProt P16473); experiment: qHTS assay to identify small molecule agonists of the thyroid stimulating hormone receptor (TSHR) signaling pathway (AID 1224843; calls by dose curve; further: nearly all actives have a fitted effect of over 45% in size)
Sequence of Thyrotropin receptor (Homo sapiens) (P16473 whole entry, looked up): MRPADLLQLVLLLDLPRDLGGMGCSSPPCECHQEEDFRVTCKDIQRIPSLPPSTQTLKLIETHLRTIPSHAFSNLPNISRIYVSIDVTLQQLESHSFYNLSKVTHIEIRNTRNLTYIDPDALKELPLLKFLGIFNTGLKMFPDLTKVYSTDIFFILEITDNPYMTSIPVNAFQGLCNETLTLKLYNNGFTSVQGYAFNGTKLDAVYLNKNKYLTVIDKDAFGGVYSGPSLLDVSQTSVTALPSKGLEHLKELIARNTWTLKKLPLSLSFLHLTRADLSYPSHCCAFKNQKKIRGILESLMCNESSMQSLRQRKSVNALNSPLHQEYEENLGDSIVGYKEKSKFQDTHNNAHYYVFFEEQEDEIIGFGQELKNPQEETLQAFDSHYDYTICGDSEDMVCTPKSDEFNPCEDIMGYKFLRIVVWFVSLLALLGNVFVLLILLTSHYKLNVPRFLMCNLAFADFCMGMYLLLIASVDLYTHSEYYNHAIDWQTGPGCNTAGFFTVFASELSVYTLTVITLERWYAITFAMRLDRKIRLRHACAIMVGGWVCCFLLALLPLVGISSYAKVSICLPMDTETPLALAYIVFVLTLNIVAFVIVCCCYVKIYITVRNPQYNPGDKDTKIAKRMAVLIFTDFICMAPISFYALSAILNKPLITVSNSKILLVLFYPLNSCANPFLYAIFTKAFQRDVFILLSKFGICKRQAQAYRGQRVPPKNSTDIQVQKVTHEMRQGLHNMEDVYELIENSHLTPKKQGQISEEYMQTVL
Outline: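 HEK293 cells stably bearing the thyrotropin receptor were plated at 800 cells/well and challenged with compound (30 min, RT). Accumulated cAMP was quantified via cAMP-d2 competing for cryptate-tagged antibody.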

[16] = qHTS assay to identify small molecule agonists of the retinoic acid receptor (RAR) signaling pathway (AID 1159553)
Outline: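 Activation of retinol signaling was monitored via a RARE luciferase reporter in C3RL4 cells. After 6 hr compound treatment at 37 C, detection reagent was added for 30 min at room temperature before luminescence reading.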

[17] = qHTS assay to identify small molecule antagonists of the constitutive androstane receptor (CAR) signaling pathway - cell viability counter screen (AID 1224837); further: series mostly up to about 92 µM; nearly all actives have a fitted effect of over 45% in size
Outline: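 Using CellTiter-Fluor, viability is scored in HepG2 cells stably carrying hCAR and a 2.2kb CYP2B6 reporter after 23 hr compound exposure across 15 concentrations, with CITCO present at 50 nM.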

[18] = biological target: Nuclear receptor subfamily 1 group I member 3 (Homo sapiens) (UniProt Q14994); experiment: qHTS assay to identify small molecule antagonists of the constitutive androstane receptor (CAR) signaling pathway (AID 1224838);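 further: HepG2 cells stably expressing hCAR with CYP2B6 luciferase reporter stimulated by CITCO; nearly all actives have a fitted effect of over 40% in size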
Outline: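 Reporter luminescence was quantified after 24 h exposure of hCAR/CYP2B6-2.2kb double-stable HepG2 cells to compounds at 15 concentrations in the presence of 50 nM CITCO final.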

[19] = biological target: Luciferin 4-monooxygenase (Photinus pyralis) (UniProt P08659); experiment: qHTS assay to identify small molecule inhibitors of firefly luciferase (AID 1224835); further: series mostly up to about 120 µM; nearly all actives have a fitted effect of over 25% in size
Sequence of Luciferin 4-monooxygenase (Photinus pyralis) (P08659 whole entry, looked up): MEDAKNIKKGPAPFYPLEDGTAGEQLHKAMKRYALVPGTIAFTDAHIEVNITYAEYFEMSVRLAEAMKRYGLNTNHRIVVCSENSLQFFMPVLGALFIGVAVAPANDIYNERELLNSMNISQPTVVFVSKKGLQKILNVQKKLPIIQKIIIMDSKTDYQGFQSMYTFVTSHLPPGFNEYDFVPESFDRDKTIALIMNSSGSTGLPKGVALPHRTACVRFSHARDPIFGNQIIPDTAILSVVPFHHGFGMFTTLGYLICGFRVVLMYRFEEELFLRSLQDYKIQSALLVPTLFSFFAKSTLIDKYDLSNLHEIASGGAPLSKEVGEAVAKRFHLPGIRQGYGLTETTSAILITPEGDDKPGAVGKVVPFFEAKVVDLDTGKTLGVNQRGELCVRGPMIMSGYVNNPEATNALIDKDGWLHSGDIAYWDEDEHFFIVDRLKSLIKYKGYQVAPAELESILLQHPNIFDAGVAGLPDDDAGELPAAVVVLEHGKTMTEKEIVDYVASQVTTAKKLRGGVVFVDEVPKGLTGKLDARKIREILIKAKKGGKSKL
Outline: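 Inhibition of purified Photinus luciferase is measured by luminescence. Substrate levels (D-luciferin, ATP) sit at their KM values. Each compound is tested in a concentration series.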

Measured: Potency

OC(CCN1CCCCC1)(c1ccccc1)C1CCCCC1 (configuration not stated)
not listed: [14] | [15] | [16] | [17] | [18] | [19]
inactive: all other assays above

CC(=O)SCc1ccco1
inactive: [1] | [2] | [9] | [10] | [14] | [11] | [15]

O=[N+]([O-])c1cccc(Cl)c1Cl
not listed: [3] | [4] | [5] | [6] | [7] | [8] | [13] | [19]
inactive: all other assays above

CC(=O)O[C@H]1C[C@@H]2CC[C@@H]3[C@H](CC[C@@]4(C)[C@H]3C[C@H]([N+]3(C)CCCCC3)[C@@H]4OC(C)=O)[C@@]2(C)C[C@@H]1N1CCCCC1
inactive: [1] | [2] | [9] | [19] | [17] | [18] | [14] | [11] | [15]

CNS(=O)(=O)Cc1ccc2[nH]cc(CCN(C)C)c2c1
inactive: [1] | [2] | [9] | [19] | [10] | [17] | [14] | [11]

CC[C@@H]1C[C@H](N(Cc2cc(C(F)(F)F)cc(C(F)(F)F)c2)C(C)=O)c2cc(C(F)(F)F)ccc2N1C(=O)OC(C)C
inactive: [1] | [2] | [16] | [9] | [19] | [17] | [11]

CC(C)(C)c1ccc(S)cc1
inactive: [1] | [2] | [9] | [10] | [11] | [15]

CN1CCC[C@@H]1c1cccnc1
inactive: [1] | [2] | [9] | [19] | [10] | [17] | [11]

Cn1c(NCCN(CCO)CCCc2ccc([N+](=O)[O-])cc2)cc(=O)n(C)c1=O
inactive: [1] | [2] | [9] | [10] | [11] | [12] | [13]

CCCCOC(=O)c1ccccc1C(=O)OCC(CC)CCCC (configuration not stated)
inactive: [1] | [2] | [9] | [19] | [10] | [17] | [14] | [11] | [15]

C[Si](C)O[Si](C)(C)O[Si](C)(C)O[Si](C)C
inactive: [1] | [2] | [16] | [9] | [19] | [10] | [11] | [15]

C=CC(=O)OCCOC(=O)CCC(=O)O
not listed: [3] | [4] | [5] | [6] | [7] | [8] | [13] | [16]
inactive: all other assays above

CC(=O)N(CC(=O)N(C)C)c1ccccc1
inactive: [1] | [2] | [9] | [10] | [18] | [14] | [11] | [12] | [13]
